A selection: hits, their analogues and other compounds. The true share with any hit is near 1.3%.
gsp antagonist: gsp mutant antagonism. gsp-mutant cells, cAMP HTRF, 30 min. Potency, µM (titrated, usually from 76.9 µM), without a hit: at the highest dose activity change, negative = inhibition, hits mostly inhibitors. hit rate 0.4% among 340,000; calls by dose curve; cell line not stated here;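 also: intracellular cAMP measured with PDE inhibitor Ro 20-1724 present during compound exposure; potency is read from the fitted curve at half-maximal effect; % is scaled to controls: 0 for no effect and ±100 for the full control effect; nearly all actives have a fitted effect of over 65% in size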
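HTRF cAMP measurement after 30 min RT detection following 30 min, 37C compound treatment alongside […] (added as 300 uM solution) in G418-selected cells seeded at 2000/well and grown 16–24 h.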
RXFP1 ag: agonists of human relaxin receptor RXFP1; AID 2676; hit rate 0.3% among 370,000; HEK293T-RXFP1 cAMP TR-FRET, 30 min; response scale: percent of porcine relaxin response, buffer zero; Potency, µM (titrated, usually from 57.5 µM), for the others: at the highest dose activation, most hits filed as activators; Q9HBX9; active = well fitted activation curve with a large enough effect; inconclusive = small, poorly fitted or top-dose-only effect; also: potency is read from the fitted curve at half-maximal effect; % is scaled to controls: 0 for no effect and ±100 for the full control effect; nearly all actives have a fitted effect of over 60% in size
Target sequence (Q9HBX9 whole entry, looked up): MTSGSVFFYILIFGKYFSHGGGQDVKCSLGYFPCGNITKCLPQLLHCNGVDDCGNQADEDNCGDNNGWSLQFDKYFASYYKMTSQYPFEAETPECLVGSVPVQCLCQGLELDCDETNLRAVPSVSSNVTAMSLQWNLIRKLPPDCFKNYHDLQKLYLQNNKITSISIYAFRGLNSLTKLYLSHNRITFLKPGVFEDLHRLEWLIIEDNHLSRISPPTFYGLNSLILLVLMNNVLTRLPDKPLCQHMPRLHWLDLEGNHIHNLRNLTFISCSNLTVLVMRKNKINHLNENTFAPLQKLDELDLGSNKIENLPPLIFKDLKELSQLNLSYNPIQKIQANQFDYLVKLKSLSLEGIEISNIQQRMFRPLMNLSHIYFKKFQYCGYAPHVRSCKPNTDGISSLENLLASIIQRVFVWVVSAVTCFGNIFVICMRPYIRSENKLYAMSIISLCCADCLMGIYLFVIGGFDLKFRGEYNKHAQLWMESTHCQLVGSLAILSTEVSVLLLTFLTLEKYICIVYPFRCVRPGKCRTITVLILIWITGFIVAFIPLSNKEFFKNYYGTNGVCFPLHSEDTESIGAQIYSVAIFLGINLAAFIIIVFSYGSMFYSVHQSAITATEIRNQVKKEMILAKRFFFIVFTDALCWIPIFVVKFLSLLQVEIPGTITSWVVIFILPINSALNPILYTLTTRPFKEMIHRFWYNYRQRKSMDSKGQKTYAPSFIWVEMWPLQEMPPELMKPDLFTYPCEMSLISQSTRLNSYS
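HEK293T cells stably expressing RXFP1 were pretreated with the PDE4 inhibitor Ro 20174, exposed to compounds for 30 min at 37C, lysed, and cAMP was read by TR-FRET. Data normalized to buffer (basal) and 29 nM porcine relaxin (100%).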
pAkt inh: Akt phosphorylation inhibition; Neuro2A IGF-stimulated pAkt S473 HTRF, 20 min; hits give low values; hit rate 0.32% among 360,000; activity change, % for hits at 50 µM; in the data active = activity change below about -80%; inconclusive = mostly about -51% to -80%; also: % is scaled to controls: 0 for no effect and ±100 for the full control effect
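Neuro2A cells (4,500/well, DMEM with 0.5% FBS) were treated with compound at a single 50 µM final concentration, stimulated with 6 nM IGF for 20 min at 37 °C, and lysed. Phospho-Akt Ser473 was read by HTRF as 665/615 ratio ×10^4.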
gsp ag: gsp mutant agonism. gsp mutant cells, cAMP HTRF, 30 min. Potency, µM (doses to about 76.9 µM), inactives show at the highest dose activation (cAMP increase), most hits filed as activators. hit rate 0.13% among 340,000. AID 624287; active = well fitted activation curve with a large enough effect; inconclusive = small, poorly fitted or top-dose-only effect, or another doubt; inactive = no such curve, though single readings can be large or run the other way; cell line not stated here;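 also: phosphodiesterase inhibitor Ro 20-1724 added with compounds to block cAMP breakdown; potency is read from the fitted curve at half-maximal effect; nearly all actives have a fitted effect of over 60% in size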
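Cells in DMEM/10% FBS with G418 were pretreated with compounds in DMSO plus […] (300 uM stock) for 30 min at 37C. cAMP was measured by HTRF (cAMP-d2 plus anti-cAMP antibody-K) after 30 min at room temperature.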
RXFP1 antag: antagonists of human relaxin receptor RXFP1 | hit rate 0.59% among 350,000 | HEK293-RXFP1, relaxin-stimulated cAMP HTRF, 30 min; hits give low values | Q9HBX9 | activity change, negative = inhibition, % at 57.5 µM;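 active = activity change of -60% or lower, but not beyond a set lower limit; inconclusive = change between -60% and -40%, or beyond the set limit; inactive = change above -40%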; also: % is scaled to controls: 0 for no effect and ±100 for the full control effect
The depositor's hits bear a star; [ ] = dose if it differs, or a comment.

`N[C@H]1CN(c2c(F)cc3c(=O)c(C(=O)O)cn(C4C[C@@H]4F)c3c2Cl)CC12CC2` (stereo not given in full) gave RXFP1 antag -17.
CC(NCC(=O)NC(=O)NC1CCCC1)c1ccc(Cl)cc1Cl (stereo not given) was read as gsp antagonist 10%, RXFP1 ag -2%, pAkt inh inactive, gsp ag 9% and RXFP1 antag -63*.
Screening Fc1cccc(CNc2ncnc3ccc(-c4ccoc4)cc23)c1 returned RXFP1 ag 3%.
Screening Cc1cccc(NCc2ccccc2O)c1 returned gsp antagonist 4%, RXFP1 ag 2%, pAkt inh -101%*, gsp ag 4% and RXFP1 antag 0.
COc1cccc(C(=O)Nc2ccccc2N2CCN(C(=O)c3ccccc3)CC2)c1 was read as gsp antagonist 25µM*, pAkt inh inactive, gsp ag 6% and RXFP1 antag -8.
Screening C=CCn1c(NS(=O)(=O)c2ccccc2)c(S(=O)(=O)c2ccc(C)cc2)c2nc3ccccc3nc21 returned gsp antagonist -10%, RXFP1 ag 2%, pAkt inh inactive and gsp ag inconclusive.
Screening COC(=O)CSc1nc2cc3c(cc2cc1C#N)OCO3 returned gsp antagonist 3%, RXFP1 ag inconclusive, pAkt inh inactive and gsp ag inconclusive.
For CC1CCCCN1C(=O)COC(=O)C1CCN(S(=O)(=O)c2ccc(Cl)c(C(F)(F)F)c2)CC1 (stereo not given) the results were gsp antagonist 5%, RXFP1 ag 1%, pAkt inh inactive, gsp ag 0%[15.4 µM] and RXFP1 antag -65*.
`Cn1nc(C(=O)NCc2ccccn2)c2ccccc2c1=O` gave gsp antagonist 8%, RXFP1 ag 2%, pAkt inh -94%*, gsp ag -4% and RXFP1 antag 6.
Screening CCN1C(=O)C2(c3ccccc31)c1c(oc3ccccc3c1=O)C(=O)N2CCOC (stereo not given) returned RXFP1 ag 1%.
Cc1cccc(N2CCN(C(=O)C3CCN(c4ncnc5c4nc4n5CCCCC4)CC3)CC2)c1C was read as gsp antagonist inconclusive, RXFP1 ag 6%, pAkt inh inactive, gsp ag -5% and RXFP1 antag -8.
For Cc1cc(C)c(C#N)c(SCC(=O)Nc2ccc(S(=O)(=O)Nc3onc(C)c3C)cc2)n1 the results were gsp antagonist 5%, RXFP1 ag 14%, pAkt inh inactive and gsp ag 18µM*.
`Cc1cc(C)c(NC(=O)Cn2c(=O)n(CCCCC(=O)NCc3ccccc3Cl)c(=O)c3ccccc32)c(C)c1` gave RXFP1 ag 5%.
`CC(OC(=O)c1ccc(O)cc1)C(=O)Nc1nc(-c2ccccc2)cs1` (stereo not given) gave gsp antagonist inconclusive, RXFP1 ag 0%, pAkt inh inactive, gsp ag -24% and RXFP1 antag -85*.
For COc1ccccc1N1CCN(CC(O)COc2cc(C)cc(C)c2)CC1 (stereo not given) the results were RXFP1 ag -1% and RXFP1 antag -6.
`Cc1ccc(C)c(OCC(O)CN2CCN(CCN3C(=O)c4cccc5cccc(c45)C3=O)CC2)c1` (stereo not given) gave gsp antagonist -12%, RXFP1 ag 0%, pAkt inh inactive, gsp ag -42% and RXFP1 antag -19.
`Cc1ccccc1C(=O)Nc1scc(-c2ccc(Br)cc2)c1C(=O)O` gave gsp antagonist 40µM*, pAkt inh inactive, gsp ag 6%[15.4 µM] and RXFP1 antag 0.
`N#C/C(=N\Nc1ccccc1Cl)C(=O)c1ccccc1` gave gsp antagonist inconclusive, RXFP1 ag 0%, pAkt inh inactive, gsp ag -25% and RXFP1 antag -4.
Screening CS(=O)(=O)c1ccc2nc(NC(=O)c3ccc(Cl)cc3)sc2c1 returned gsp antagonist -13%, RXFP1 ag 7%, pAkt inh inactive, gsp ag 24% and RXFP1 antag 0.
For COc1ccc(NC(=O)CSc2nnnn2C)cc1S(=O)(=O)N1CCCCC1 the results were gsp antagonist 6%, RXFP1 ag 4%, pAkt inh inactive, gsp ag -22%[15.4 µM] and RXFP1 antag -82*.
For O=[N+]([O-])c1ccc(N2CCN(C(=S)NC3CCCCC3)CC2)cc1 the results were gsp antagonist -19%, RXFP1 ag 2%, pAkt inh -112%*, gsp ag -5% and RXFP1 antag -7.
Screening Cc1ccc(S(=O)(=O)c2c(Nc3ccc(C)c(C)c3)sc(C(=O)c3ccc4c(c3)OCO4)c2N)cc1 returned RXFP1 ag 0% and RXFP1 antag -17.
Screening Cc1csc(NC(=O)c2ccccc2O)n1 returned gsp antagonist -8%, RXFP1 ag 0%, pAkt inh -99%*, gsp ag 4% and RXFP1 antag -1.
Screening CCOc1ccc(NC(=O)c2cc(S(=O)(=O)N3CCc4ccccc43)ccc2F)cc1 returned RXFP1 ag -3% and RXFP1 antag 3.
Screening COC(=O)c1[nH]c2ccc(C)cc2c1NS(=O)(=O)c1ccc(F)cc1 returned gsp antagonist 7%, RXFP1 ag -1%, pAkt inh -119%*, gsp ag -1% and RXFP1 antag -5.
Screening O=C(NC12CC3CC(CC(C3)C1)C2)c1ccc(Br)o1 returned gsp antagonist 2%, RXFP1 ag -1%, pAkt inh inactive, gsp ag -16% and RXFP1 antag -110*.
`COc1ccc2[nH]c3c(NCCC4=CCCCC4)ncnc3c2c1` gave gsp antagonist 28µM*, RXFP1 ag -1%, pAkt inh inactive, gsp ag -7%[15.4 µM] and RXFP1 antag -71*.
`CCCCN1C(=O)c2ccc(C(=O)Nc3cccc(C)c3C)cc2C1=O` gave gsp antagonist -18%, RXFP1 ag 1%, pAkt inh inactive, gsp ag -11% and RXFP1 antag -1.
For O=[N+]([O-])c1ccccc1CSc1nnc2ccccn12 the results were gsp antagonist 9%, RXFP1 ag 5%, pAkt inh inactive, gsp ag 27%[15.4 µM] and RXFP1 antag -8.
Screening CCc1ccc2oc(=O)cc(CN3CCN(c4ccc(F)cc4)CC3)c2c1 returned gsp antagonist -12%[15.4 µM], RXFP1 ag 4%, pAkt inh inactive, gsp ag 1% and RXFP1 antag -15.
For COc1ccc(NC(=O)CCS(=O)(=O)c2nc(-c3cccs3)cc(C(F)(F)F)n2)cc1 the results were RXFP1 ag 3% and RXFP1 antag inconclusive.

Compound activity (PubChem BioAssay)
